A number with no mark means an inactive call. Inconclusive results are not listed. Active and inactive are the calls of the source. Unless noted, the call rests on the fitted dose curve.

Potency data for seven compounds are collected here from PubChem BioAssay (Tox21).

A short description of assay [1]: Nuclear factor erythroid 2-related factor 2/antioxidant responsive element (Nrf2/ARE) small molecule agonists: qHTS cell viability counter screen in human keratinocytes (AID 1919968; active means well fitted curve in the direction sought with a large enough effect in the repeat runs; an effect the other way counts as inactive or inconclusive; further: nearly all actives have a fitted effect of over 55% in size). The procedure, abridged:
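Cytotoxicity was multiplexed with the Nrf2/ARE luciferase assay in the same wells. Stably transfected HaCaT keratinocytes were treated with test compounds for 23 h at 37 C. Cell viability was then measured by CellTiter-Fluor fluorescence.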
In general terms: In qHTS, concentration-response curves come from the screen itself.

Assay [2] in a line: Nuclear factor erythroid 2-related factor 2/antioxidant responsive element (Nrf2/ARE) small molecule agonists: luciferase reporter gene qHTS assay in human keratinocytes (AID 1919969; further: nearly all actives have a fitted effect of over 35% in size). (A reporter such as luciferase makes a cellular process visible.)
Assay [3] concerns the target Gonadotropin-releasing hormone receptor (Homo sapiens) (UniProt P30968). As to the kind of experiment: Human gonadotropin-releasing hormone receptor (GnRHR) small molecule agonists, calcium flux assay in GnRHR-HEK293 cells (AID 1920063). Further: nearly all actives have a fitted effect of over 35% in size. The procedure, abridged:
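Agonist activity was measured as intracellular calcium flux in HEK293 cells engineered to stably express human GnRHR. After dye loading for 1 hour at 37 C, compounds in DMSO were added and fluorescence was followed for 3 minutes.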
(In general: Calcium assays in cells follow changes in intracellular calcium, usually with a dye or a luminescent sensor.)

In assay [4] the target is KiSS-1 receptor (Homo sapiens) (UniProt Q969F8). As to the kind of experiment: Human kisspeptin (KISS1R) small molecule agonists, calcium flux assay in KISS1R-HEK293 cells (AID 1920064; active means well fitted curve in the direction sought with a large enough effect in the repeat runs; an effect the other way counts as inactive or inconclusive). The procedure, abridged: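 Agonist activity is monitored as intracellular calcium rise in engineered HEK293 cells carrying human KISS1R. Cells are dye-loaded for 1 h at 37 C before compound addition, and fluorescence is recorded for 3 min.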

The nature of assay [5]: G protein-coupled receptor (GPCR) small molecule agonists, calcium flux assay: HEK293 wild type cell line counter screen (AID 1920065). The procedure, abridged:
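Seed cells, incubate 18 h (37 C, 5% CO2); add calcium dye, 1 h at 37 C; pin-transfer compounds, ATP control or DMSO; read fluorescence 480/540 nm each second for 3 min.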

Assay [6] can be described thus: p53 small molecule agonists, cell-based qHTS assay with human liver microsomes (AID 1963577). The procedure, abridged: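 Fluorescence of the beta-lactamase reporter in p53RE-bla cells, detected with LiveBLAzer substrate (2 h, room temperature, dark), served as the read-out after 16 h compound exposure at 37 C with human liver microsomes and NADPH, each 0.5 mg/mL final.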

Assay [7] in a line: p53 small molecule agonists, cell-based qHTS assay with rat liver microsomes (AID 1963578). The essentials: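 Cells carrying a p53 response element–beta-lactamase reporter were plated and rested 5 h, then dosed with compound in DMSO plus rat liver microsomes and NADPH, each at 0.5 mg/mL final. After 16 h at 37 C, LiveBLAzer substrate was added for 2 h.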
Assay [8] can be described thus: p53 small molecule agonists, cell-based qHTS assay with human liver microsomes: qHTS cell viability counter screen (AID 1963579). Further: nearly all actives have a fitted effect of over 45% in size. The procedure, abridged:
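Cytotoxicity counter screen: p53RE-bla, 4,000 cells/well; 5 h settle, 37 C/5% CO2; cpd + HLM 0.5 mg/mL + NADPH 0.5 mg/mL (final); 16 h, 37 C; CellTiter-Glo, 30 min RT, luminescence.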

Assay [9] can be described thus: p53 small molecule agonists, cell-based qHTS assay: qHTS cell viability counter screen (AID 1963581). Further: nearly all actives have a fitted effect of over 45% in size. The essentials:
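Viability was counter-screened in parallel with the p53 agonist reporter by measuring intracellular ATP luminescence in the same HCT-116 p53RE-bla wells after 16 h compound treatment at 37 C.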

Assay [10] can be described thus: p53 small molecule agonists, cell-based qHTS assay (AID 1963582; active means well fitted activation curve with a large enough effect in the signal ratio in the repeat runs, not every such curve was filed as active; the % refers to the signal ratio). The procedure, abridged: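 Cells carrying a p53-responsive bla reporter are treated with test compounds for 16 h at 37 C; beta-lactamase activity is then detected with LiveBLAzer B/G FRET substrate after 2 h at room temperature.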
Assay [11] concerns the target 5-hydroxytryptamine receptor 2A (Homo sapiens) (UniProt P28223). Briefly: 5-hydroxytryptamine receptor 2A (HTR2A) small molecule antagonists, cell-based qHTS assay (AID 1963586). Further: nearly all actives have a fitted effect of over 45% in size. The procedure, abridged:
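CHO cells stably expressing human HTR2A were plated for 18 h at 37 C, then loaded with calcium dye for 1 h. Compounds were preincubated 5 min at room temperature before DOI (4 nM solution) was added. Kinetic fluorescence was read for 3 min.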

Assay [12] has the same target. As to the kind of experiment: 5-hydroxytryptamine receptor 2A (HTR2A) small molecule agonists, cell-based qHTS assay (AID 1963587). Further: nearly all actives have a fitted effect of over 30% in size. The essentials: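 HTR2A-CHO cells, plated 18 h at 37 C/5% CO2, dye-loaded 1 h at 37 C; compounds in DMSO added by pin tool (agonist mode). Intracellular calcium flux read as kinetic fluorescence on FDSS over 2 min at 1 s intervals.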

The target in assay [13] is Muscarinic acetylcholine receptor M1 (Homo sapiens) (UniProt P11229). As to the kind of experiment: Cholinergic receptor muscarinic 1 (CHRM1) small molecule antagonists, cell-based qHTS assay (AID 1963588). Further: nearly all actives have a fitted effect of over 40% in size. Further: potency means the concentration at half of the fitted maximal effect. The essentials:
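Compounds were tested at 15 concentrations in three independent runs. Dye-loaded CHRM1-CHO cells were exposed 5 min at room temperature before stimulation by acetylcholine added at 50nM. Intracellular calcium was read kinetically on FDSS for 3 min.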

For assay [14] the target is unchanged. As to the kind of experiment: Cholinergic receptor muscarinic 1 (CHRM1) small molecule agonists, cell-based qHTS assay (AID 1963589). Further: nearly all actives have a fitted effect of over 35% in size. The essentials:
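Cells were plated and incubated 18 h at 37 C/5% CO2, loaded with calcium dye for 1 h at 37 C, then treated with compounds in DMSO. Fluorescence was recorded kinetically at 1 sec intervals.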

The nature of assay [15]: cAMP Responsive Elements (CRE) small molecule agonists, cell-based qHTS assay (AID 1963590). The procedure, abridged: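 Cells carrying a CRE-driven beta-lactamase reporter (HEK 293T) are seeded, incubated overnight (18 h), and treated with test compounds for 3 h at 37 C; reporter activity is then detected with a FRET substrate after 2 h at room temperature.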
Assay [16] in a line: cAMP Responsive Elements (CRE) small molecule antagonists, cell-based qHTS assay (AID 1963591; active means well fitted inhibition curve with a large enough effect in the signal ratio in the repeat runs, not every such curve was filed as active; the % refers to the signal ratio). The procedure, abridged: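 Cells (CRE-bla HEK 293T, DMEM with 10% dialyzed FBS and 25 mM HEPES) are seeded and incubated 18 h. Compounds are added with NKH477 agonist at 0.25 uM final for 3 h, then FRET substrate for 2 h.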
The target of assay [17] is Beta-2 adrenergic receptor (Homo sapiens) (UniProt P07550). Briefly: Adrenergic beta2 receptor (ADRB2) small molecule antagonists, cell-based qHTS assay (AID 1963592). Further: series mostly up to about 92 µM; nearly all actives have a fitted effect of over 50% in size. The essentials: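 Assay format: CHO-ADRB2 cells, 18-20hr seeding at 37C/5% CO2, then compound plus 1nM isoproterenol agonist mix for 0.5hr RT. Homogeneous time-resolved fluorescence cAMP detection after 1hr, expressed as 665/615 nm ratio.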

Assay [18] has the same target. As to the kind of experiment: Adrenergic beta2 receptor (ADRB2) small molecule agonists, cell-based qHTS assay (AID 1963593).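 Further: CHO cells stably overexpressing human ADRB2.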 The essentials:
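CHO cells stably over-expressing ADRB2 were plated overnight at 37C, then dosed with compounds plus a stimulation mix containing 100uM IBMX and 25uM Ro-20-1724 for 0.5hr at room temperature. cAMP was measured by HTRF competition, 1hr.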

The target in assay [19] is D(2) dopamine receptor (Homo sapiens) (UniProt P14416). As to the kind of experiment: Dopamine D2 receptor (DRD2) small molecule agonists, cell-based qHTS assay (AID 1963594). Further: nearly all actives have a fitted effect of over 35% in size. The procedure, abridged: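 HEK293 cells stably expressing DRD2 were cultured 24 h at 37 C, then given Ro20-1724 (0.1 mM final) and compounds for 10 min at room temperature. NKH477 (200nM) was then added for 30 min. cAMP was read by HTRF.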

Assay [20] has the same target. Briefly: Dopamine D2 receptor (DRD2) small molecule antagonists, cell-based qHTS assay (AID 1963595; active means well fitted inhibition curve with a large enough effect in the signal ratio in the repeat runs, with a control signal flat; the % refers to the signal ratio). The procedure, abridged: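 DRD2-HEK293; 0.1 mM Ro20-1724; cpd 10 min RT; NKH477 200 nM + quinpirole 12 nM, 30 min RT; HTRF cAMP (cAMP-d2/anti-cAMP cryptate), 665/620 nm ratio after 1 h.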

Muscarinic acetylcholine receptor M1 (Homo sapiens), sequence (P11229 whole entry, looked up): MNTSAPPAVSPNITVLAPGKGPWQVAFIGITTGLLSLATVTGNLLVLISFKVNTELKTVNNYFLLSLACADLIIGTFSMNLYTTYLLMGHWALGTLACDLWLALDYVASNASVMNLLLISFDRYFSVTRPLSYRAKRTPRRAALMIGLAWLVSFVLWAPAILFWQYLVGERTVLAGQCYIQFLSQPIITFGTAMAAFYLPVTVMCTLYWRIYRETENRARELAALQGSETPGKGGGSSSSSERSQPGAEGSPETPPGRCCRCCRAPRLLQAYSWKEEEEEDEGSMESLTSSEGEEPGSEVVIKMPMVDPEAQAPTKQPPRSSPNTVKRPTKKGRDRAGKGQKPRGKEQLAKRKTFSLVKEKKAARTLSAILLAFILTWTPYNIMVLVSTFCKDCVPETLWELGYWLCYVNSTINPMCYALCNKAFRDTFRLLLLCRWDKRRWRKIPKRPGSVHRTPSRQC
Beta-2 adrenergic receptor (Homo sapiens), sequence (P07550 whole entry, looked up): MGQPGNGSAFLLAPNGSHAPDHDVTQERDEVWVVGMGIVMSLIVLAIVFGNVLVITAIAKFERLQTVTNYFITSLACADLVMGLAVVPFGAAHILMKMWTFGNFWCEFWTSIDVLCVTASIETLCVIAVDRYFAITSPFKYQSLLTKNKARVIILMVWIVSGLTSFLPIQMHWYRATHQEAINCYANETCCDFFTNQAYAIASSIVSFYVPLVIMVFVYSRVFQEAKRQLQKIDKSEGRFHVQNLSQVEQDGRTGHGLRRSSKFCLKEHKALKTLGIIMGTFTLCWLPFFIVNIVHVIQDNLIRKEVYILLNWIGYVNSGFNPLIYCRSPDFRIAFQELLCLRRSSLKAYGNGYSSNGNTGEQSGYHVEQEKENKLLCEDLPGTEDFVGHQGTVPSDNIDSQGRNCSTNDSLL
D(2) dopamine receptor (Homo sapiens), sequence (P14416 whole entry, looked up): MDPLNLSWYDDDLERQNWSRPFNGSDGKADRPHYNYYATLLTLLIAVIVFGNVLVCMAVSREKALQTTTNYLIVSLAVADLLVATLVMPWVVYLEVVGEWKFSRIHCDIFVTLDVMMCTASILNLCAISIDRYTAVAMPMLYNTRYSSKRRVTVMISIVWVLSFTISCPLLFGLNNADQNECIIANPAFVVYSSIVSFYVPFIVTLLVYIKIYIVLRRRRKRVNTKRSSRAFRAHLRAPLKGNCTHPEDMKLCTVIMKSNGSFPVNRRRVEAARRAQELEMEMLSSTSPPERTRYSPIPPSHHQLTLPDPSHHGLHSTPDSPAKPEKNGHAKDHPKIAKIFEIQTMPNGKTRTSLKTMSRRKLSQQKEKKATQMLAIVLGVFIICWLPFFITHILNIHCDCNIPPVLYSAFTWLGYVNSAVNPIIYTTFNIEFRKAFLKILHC
KiSS-1 receptor (Homo sapiens), sequence (Q969F8 whole entry, looked up): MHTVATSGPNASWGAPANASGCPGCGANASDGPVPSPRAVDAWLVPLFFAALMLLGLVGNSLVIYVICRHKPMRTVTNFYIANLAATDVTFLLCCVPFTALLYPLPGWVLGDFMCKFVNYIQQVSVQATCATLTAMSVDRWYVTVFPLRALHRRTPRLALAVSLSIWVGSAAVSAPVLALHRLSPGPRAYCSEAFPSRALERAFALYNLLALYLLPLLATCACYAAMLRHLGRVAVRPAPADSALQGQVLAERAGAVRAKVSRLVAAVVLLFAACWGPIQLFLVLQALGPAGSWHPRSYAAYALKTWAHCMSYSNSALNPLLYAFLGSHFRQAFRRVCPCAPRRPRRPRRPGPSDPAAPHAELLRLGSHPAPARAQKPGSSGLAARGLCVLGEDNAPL
Gonadotropin-releasing hormone receptor (Homo sapiens), sequence (P30968 whole entry, looked up): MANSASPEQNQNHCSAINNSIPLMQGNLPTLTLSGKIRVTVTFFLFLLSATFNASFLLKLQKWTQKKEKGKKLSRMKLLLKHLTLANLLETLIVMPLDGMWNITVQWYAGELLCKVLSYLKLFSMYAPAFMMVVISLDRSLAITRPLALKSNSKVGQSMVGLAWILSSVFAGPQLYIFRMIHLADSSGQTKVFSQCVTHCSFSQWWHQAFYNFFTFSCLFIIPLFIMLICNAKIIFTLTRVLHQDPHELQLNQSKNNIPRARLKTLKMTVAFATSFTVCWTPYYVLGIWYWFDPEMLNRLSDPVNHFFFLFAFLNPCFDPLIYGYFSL
5-hydroxytryptamine receptor 2A (Homo sapiens), sequence (P28223 whole entry, looked up): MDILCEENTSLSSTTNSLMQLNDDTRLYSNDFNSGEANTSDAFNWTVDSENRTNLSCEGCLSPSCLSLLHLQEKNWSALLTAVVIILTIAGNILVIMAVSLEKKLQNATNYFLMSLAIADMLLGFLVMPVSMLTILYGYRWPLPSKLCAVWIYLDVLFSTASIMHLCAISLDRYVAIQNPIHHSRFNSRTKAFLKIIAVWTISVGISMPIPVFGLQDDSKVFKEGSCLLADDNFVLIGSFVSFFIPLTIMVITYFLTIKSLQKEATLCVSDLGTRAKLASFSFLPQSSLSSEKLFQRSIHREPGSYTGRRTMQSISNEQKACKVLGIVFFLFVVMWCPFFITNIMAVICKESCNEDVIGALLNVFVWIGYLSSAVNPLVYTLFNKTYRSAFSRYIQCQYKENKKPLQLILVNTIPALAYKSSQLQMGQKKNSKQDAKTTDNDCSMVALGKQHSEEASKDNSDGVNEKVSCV

With `CC(=O)C(C)O` (configuration not stated), the Potency entry in assay [1], in assay [2], in assay [3], in assay [4], in assay [5] and in [6] was “inactive” throughout. Besides, the Potency entry in [7], in [8], in assay [9], in [10], in [11] and in [12] was “inactive” throughout. Also, the Potency entry in [13], in assay [14], in assay [15], in assay [16], in assay [17] and in assay [18] was “inactive” each time. Further, the Potency entry in [19] and in [20] was “inactive” throughout.

In the case of `CC(=O)c1ccc2c(c1)CCCC2`, the Potency result in assay [1], in assay [2], in [3], in [4], in assay [5] and in [6] was “inactive” in each case. The Potency result in assay [7], in assay [8], in assay [9], in assay [10], in assay [11] and in [12] was “inactive” throughout. Moreover, the Potency result in assay [13], in assay [14], in [15], in assay [16], in assay [17] and in [18] was “inactive” in each case. For the same compound, the Potency entry in assay [19] and in [20] was “inactive” throughout.

Regarding `NNC(=O)c1cccc(C(=O)NN)c1`, the Potency entry in assay [1], in assay [2], in assay [3], in assay [4], in assay [5] and in assay [6] was “inactive” throughout. Moreover, the Potency entry in assay [7], in assay [8], in assay [9], in assay [10], in assay [11] and in [12] was “inactive” throughout. Moreover, the Potency entry in assay [13], in assay [14], in [15], in assay [16], in assay [17] and in assay [18] was “inactive” throughout. For the same compound, the Potency entry in assay [19] was “inactive”.

In the case of `C1=CCC2CC=CC2C1` (configuration not stated), the Potency entry in assay [1], in assay [2], in [3], in assay [4], in assay [5] and in assay [6] was “inactive” in each case. The Potency entry in assay [7], in assay [8], in [9], in assay [10], in assay [11] and in assay [12] was “inactive” each time. For the same compound, the Potency result in assay [14], in [16], in assay [17], in assay [18], in [19] and in assay [20] was “inactive” in each case. Also, the Potency in [13] is 3.34 µM (active).

Turning to `O=C(O[C@@H]1Cc2c(O)cc(O)cc2O[C@@H]1c1cc(O)c(O)c(O)c1)c1cc(O)c(O)c(O)c1`, the Potency result in assay [1], in assay [2], in assay [3], in [4], in assay [5] and in [6] was “inactive” in each case. The Potency entry in assay [7], in assay [8], in assay [9], in assay [10], in assay [11] and in assay [12] was “inactive” in each case. For the same compound, the Potency result in assay [13], in assay [14], in assay [15], in assay [16], in assay [17] and in [19] was “inactive” in each case. The Potency entry in assay [20] is “inactive”.

`N=c1nc(N2CCCCC2)cc(N)n1O`: the Potency result in [1], in assay [2], in assay [3], in assay [4], in assay [5] and in assay [6] was “inactive” each time. Besides, the Potency entry in assay [7], in assay [8], in [9], in assay [10], in assay [11] and in [12] was “inactive” each time. In addition, the Potency entry in assay [13], in [14], in assay [15], in assay [16], in assay [17] and in assay [18] was “inactive” in each case. Also, the Potency result in assay [19] and in assay [20] was “inactive” throughout.

For `COC(=O)c1cc(Cl)ccc1NS(=O)(=O)C(F)(F)F`, the Potency entry in assay [1], in assay [2], in assay [3], in assay [4], in assay [5] and in [6] was “inactive” throughout. The Potency result in [7], in assay [8], in assay [9], in assay [10], in [11] and in [12] was “inactive” throughout. Further, the Potency result in assay [13], in assay [14], in [15], in [16], in [17] and in [18] was “inactive” throughout. Also, the Potency result in assay [19] and in [20] was “inactive” each time.
